# Bioassay records: PubChem, Johns Hopkins Ion Channel Center
# The list is not random: actives were taken first. Their share in the collection is about 2.3%.
# CHT block = human CHT choline transport inhibition; CHT-expressing cells, membrane potential dye, choline response; active compounds read low; AID 488975; Q9GZV3; B-score at 10 µM; 310,000 tested, 0.86% active;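 active = B-score over 3 SD under the library average, and starting fluorescence ratio not unusually high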;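 also: choline stimulus applied at its EC90 after an EC20 pre-addition; B-score computed on integrated fluorescence ratio after choline addition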
# TMEM16A inh = inhibitors of mouse TMEM16A calcium-activated chloride channel; 310,000 tested, 1.2% active; Q8BHY3; HEK293 TMEM16A/YFP iodide influx fluorescence, ionomycin; normalized B-score (activity score, 25-100; higher = stronger inhibition) at 10 µM;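 active = ratio plate-corrected score three or more library SD toward inhibition, starting fluorescence score within five deviations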;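 also: score derived from kinetic fluorescence span divided by baseline fluorescence per well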
# CHT PAM = human CHT allosteric activation; B-score at 10 µM; 310,000 tested, 0.49% active; CHT-expressing cells, membrane potential dye, choline EC20; active compounds read high; LV-AA mutant CHT in HEK293 cells;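 active = initial fluorescence not abnormally high and integrated response B-score, plate-corrected, over 3 SD above library mean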
# TMEM16A act = activators or potentiators of mouse TMEM16A chloride channel; 340,000 tested, 0.3% active; Q8BHY3; HEK293 TMEM16A/YFP-H148Q/I152L, iodide quench fluorescence; active compounds read low; AID 623877; B-score at 10 µM;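 active = fluorescence-ratio B-score plate-corrected deviation score at least 3 library SD below zero, with starting fluorescence score within 5 deviations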;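 also: channel opened by trigger with iodide after compound preincubation; score built on the fluorescence ratio of max minus min over baseline; more negative score means more quench and so TMEM16A activation or potentiation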
# TMEM16A reconf = TMEM16A (mouse) chloride channel inhibition, re-confirmation; shares compounds with TMEM16A inh; HEK293 TMEM16A/YFP-H148Q, iodide quench fluorescence; ionomycin added to raise cell calcium; inhibition, % at 10 µM; 2,300 tested, 39% active; AID 652189;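 active = mean duplicate percent inhibition, scaled so buffer wells are 0 and the reference blocker 100, over three buffer SD above buffer mean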
# TMEM16A Ca cntr = counter-screen for TMEM16A inhibitors: effect on calcium mobilization; shares compounds with TMEM16A inh; TMEM16A/YFP HEK293, Fluo4 calcium mobilization; calcium response (% of ionomycin), % at 10 µM; 2,300 tested, 2% active; AID 652231;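 active = duplicate-averaged calcium signal over 20% of the ionomycin maximum, relative to buffer baseline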;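 also: each well's signal is peak minus trough fluorescence divided by its pre-addition baseline; 0% = buffer wells and 100% = ionomycin wells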
# YFP-HEK293 quench = parental YFP-HEK293 iodide quench counter-screen activity; shares compounds with TMEM16A inh; ionomycin; YFP ratio F(max-min)/F0 at 10 µM; 2,300 tested, under 10 active;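 active = yellow fluorescent protein signal ratio exceeding the buffer control mean by over 5 SD of those controls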;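 also: ratio is mean of duplicate wells from kinetic YFP trace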
# ClC-1 rat inh = selectivity of TMEM16A inhibitors: inhibition of rat ClC-1 chloride channel; shares compounds with TMEM16A inh; CHO ClC-1-YFP, iodide influx fluorescence quench; iodide control reads 0, buffer control 100; ratio percent, % at 10 µM; 2,300 tested, under 10 active;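 active = duplicate-mean ratio percent above the mean of iodide-only control wells, which defines zero, plus 5 of their SD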;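 also: higher percent means stronger block of ClC-1 iodide influx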
# Target sequence (P35524 whole entry, looked up): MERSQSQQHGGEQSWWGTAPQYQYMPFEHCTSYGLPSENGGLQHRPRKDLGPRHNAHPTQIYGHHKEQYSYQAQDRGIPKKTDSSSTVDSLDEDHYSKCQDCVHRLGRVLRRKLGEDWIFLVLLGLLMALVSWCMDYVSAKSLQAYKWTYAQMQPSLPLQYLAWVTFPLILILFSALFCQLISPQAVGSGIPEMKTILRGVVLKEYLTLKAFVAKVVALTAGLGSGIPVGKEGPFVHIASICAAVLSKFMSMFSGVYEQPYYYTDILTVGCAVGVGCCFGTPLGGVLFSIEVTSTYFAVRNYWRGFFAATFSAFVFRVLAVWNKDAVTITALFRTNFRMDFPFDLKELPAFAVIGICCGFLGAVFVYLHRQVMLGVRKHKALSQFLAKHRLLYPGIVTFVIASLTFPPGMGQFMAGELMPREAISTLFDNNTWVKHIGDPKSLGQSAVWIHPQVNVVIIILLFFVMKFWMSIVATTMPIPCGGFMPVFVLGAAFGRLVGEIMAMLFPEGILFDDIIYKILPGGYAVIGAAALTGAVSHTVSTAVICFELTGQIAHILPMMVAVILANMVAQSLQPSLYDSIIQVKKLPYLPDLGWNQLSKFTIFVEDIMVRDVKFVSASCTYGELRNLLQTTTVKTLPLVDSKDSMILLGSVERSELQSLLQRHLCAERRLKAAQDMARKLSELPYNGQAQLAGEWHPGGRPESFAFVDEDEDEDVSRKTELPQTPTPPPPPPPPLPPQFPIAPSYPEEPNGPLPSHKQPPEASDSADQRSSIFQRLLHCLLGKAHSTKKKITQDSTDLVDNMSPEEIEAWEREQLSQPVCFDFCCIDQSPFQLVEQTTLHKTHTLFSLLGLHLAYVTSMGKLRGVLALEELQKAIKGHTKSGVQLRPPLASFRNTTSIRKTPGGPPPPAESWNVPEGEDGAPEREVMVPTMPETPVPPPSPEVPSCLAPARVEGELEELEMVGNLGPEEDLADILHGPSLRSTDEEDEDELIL
# The depositor's hits bear a star; i = inactive; . = no result given; ! = a repeat was not active.
SMILES,CHT block,TMEM16A inh,CHT PAM,TMEM16A act,TMEM16A reconf,TMEM16A Ca cntr,YFP-HEK293 quench,ClC-1 rat inh
CSC(=NS(=O)(=O)c1ccc(N)cc1)NS(=O)(=O)c1cccs1,.,.,.,i,.,.,.,.
CCCCC(O)(c1ccc(F)cc1)C(CN1CCOCC1)c1ccc(Cl)cc1 (stereo not given),i,i,i,i,.,.,.,.
CN(CCO)c1cc(NCCCN2CCC(Cc3ccccc3)CC2)c2nonc2c1[N+](=O)[O-],i,i,i,i,.,.,.,.
CN1c2ccccc2C(O)=C(C(=S)Nc2ccc(Cl)cc2)S1(=O)=O,i,100*,i,i,20%*,i,-0.92,-8
CC(=O)c1sc(NC(=O)CN2C(=O)C3CCCCC3C2=O)nc1-c1ccccc1 (stereo not given),.,.,.,i,.,.,.,.
Cc1ccc(C(=O)N2c3ccccc3N(Cc3ccccc3)C(=O)C2(C)C)cc1,i,100*,i,i,24%*,i,-0.97,-10
O=C(O)C(O)c1ccccc1 (stereo not given),i,i,i,i,.,.,.,.
Nc1nc(CN2CCN(c3ccccc3)CC2)nc(Nc2ccc(Cl)cc2)n1,i,25*,i,i,i,i,-1.1,-2
O=C(O)c1cc(C(=O)O)cc(N2C(=O)CSC2=S)c1,i,i,i,i,.,.,.,.
O=S(=O)(c1ccccc1)N1CCN=C1SCc1ccc(Cl)cc1,i,25*,i,i,i,i,-0.89,-11
CCCCN(Cc1cc2cc(OC)ccc2[nH]c1=O)S(=O)(=O)c1ccc(C)cc1,i,25*,i,i,29%*,i,-0.64,-18
CSCCC(NC(=O)c1ccc(Cl)cc1Cl)C(=O)N(C)Cc1nc2ccccc2c(=O)[nH]1 (stereo not given),.,.,.,i,.,.,.,.
O=C(CCc1ccccc1)NNC(=O)COc1ccccc1Cl,i,i,i,i,.,.,.,.
COc1ccccc1CN1CCC(CNS(=O)(=O)c2cc(-c3cc(C)no3)ccc2OC)CC1,i,i,i,i,.,.,.,.
Cc1onc(-c2ccccc2)c1-c1nnc(CN2CCN(S(=O)(=O)c3ccccc3F)CC2)o1,.,.,.,i,.,.,.,.
Cc1ccc(S(=O)(=O)N/N=C/c2c[nH]c3ccccc23)cc1,i,25*,i,i,28%*,i,-0.9,-32
CC1CCCN(C(=O)COC(=O)Cn2cnc3ccccc32)C1 (stereo not given),.,.,.,i,.,.,.,.
COC(=O)c1c(C)[nH]c(C(=O)OCC(=O)c2ccc(C)s2)c1C,.,.,.,i,.,.,.,.
CC(C)(NO)/C(=N/O)c1cccs1,i,25*,i,i,i,i,-1.1,-4
CCCCSc1nnc(-c2ccccc2)c2ccccc12,i,100*,i,i,i,i,-1.1,-8
COCC(=O)NC1CCN(S(=O)(=O)c2ccc(C(=O)O)cc2)CC1,i,i,i,i,.,.,.,.
CCCCCCCCC(=O)Nc1cc(C)ccc1OC,i,100*,i,i,i,i,-1.2,-12
Cc1ccn2cc(CCNS(=O)(=O)c3ccc4ccccc4c3)nc2c1,i,i,i,i,.,.,.,.
Cc1cc(Cl)ccc1OCCCC(=O)Nc1cccnc1,i,25*,i,i,22%*,i,-0.86,-2
CCOc1ccc(OCc2ccc(C(=O)N3N=C(C(F)F)CC3(O)C(F)F)o2)cc1 (stereo not given),i,25*,i,i,i,i,-1.1,-14
SMILES,CHT block,TMEM16A inh,CHT PAM,TMEM16A act,TMEM16A reconf,TMEM16A Ca cntr,YFP-HEK293 quench,ClC-1 rat inh
CCN(CC(=O)Nc1ccc(NC(C)=O)cc1)C(=O)c1cc(S(=O)(=O)N2CCCCCC2)ccc1OC,i,i,i,i,.,.,.,.
N#Cc1c(NC(=O)Cn2c(=O)oc3ccccc32)oc(-c2ccccc2)c1-c1ccccc1,i,25*,i,i,28%*,i,-0.94,-12
Cc1ccc2nc(C3CCCCC3)[nH]c2c1,i,i,i,i,.,.,.,.
CN1CCN(C(=O)OCCOCCOC(=O)N2CCN(C)CC2)CC1,.,.,.,i,.,.,.,.
O=C(Nc1cc(Cl)ccc1-n1cncn1)c1cccc(S(=O)(=O)N2CCOCC2)c1,.,.,.,i,.,.,.,.
COc1ccc(NC(=O)COC(=O)CCC2CCCCC2)cc1,.,.,.,i,.,.,.,.
CC(C)(C)C(=O)NC(NC(=S)Nc1sc2c(c1C#N)CCCC2)C(Cl)(Cl)Cl (stereo not given),i,100*,i,i,34%*,i,-1.2,-10
O=C(NCCCn1ccnc1)c1cc(-c2ccc(Cl)cc2)nc2ccccc12,i,i,i,i,.,.,.,.
Cc1c(C(=O)Nc2nc3ccccc3[nH]2)oc2ccccc12,i,i,i,i,.,.,.,.
Cc1ccc(S(=O)(=O)NCC(c2ccco2)S(=O)(=O)c2ccccc2)cc1 (stereo not given),i,25*,i,i,i,i,-1.3,-6
CC(C)c1cc(C(=O)N2CCCC(CCC(=O)NCc3ccccc3F)C2)n(C)n1 (stereo not given),i,100*,i,i,i,i,-1.1,-16
COc1ccc2[nH]cc(/C=N/NS(=O)(=O)c3ccc(C)cc3)c2c1,i,25*,i,i,28%*,i,-0.94,-16
COc1c(C(=O)Nc2ccc(Cc3ccncc3)cc2)ccc2ccccc12,i,100*,i,i,i,i,-1.1,-8
CCOc1ccc(N=C2NC(=O)S/C2=C\c2ccc(N(C)C)cc2)cc1,i,i,i,i,i,i,-0.92,28
CCCC(CCC)C(=O)Nc1c[nH]c(=O)[nH]c1=O,i,100*,i,i,i,i,-0.99,-22
Cc1ccc(NC(=O)CNc2cccc(S(=O)(=O)N3CCCC3)c2)cc1F,i,25*,i,i,22%*,i,-0.88,-10
CCOC(=O)N1CCc2c(sc(NC(C)=O)c2C(N)=O)C1,i,i,i,i,i,i,-1.1,-8
CC(C)c1ccc(OCc2ccc(C(=O)N3CCCC3)o2)cc1,i,25*,7.1*,i,53%*,i,-1.1,-15
Cc1c(C(=O)Nc2nonc2-c2ccc(F)cc2)oc2ccc(F)cc12,i,25*,i,i,40%*,i,-0.88,-16
CC1c2ccccc2-c2ccccc2N1C (stereo not given),.,.,.,i,.,.,.,.
